According to PubChem BioAssay AID1159580 (chemical genetic matrix, 2015):
Values joined by “and” are separate entries in the source; they are usually repeats but may differ in a detail not shown here. Equal values may be shown once. The campaign covered roughly 5,500 compounds. About 2,000 (36%) were called active. Not shown: some 18% with an inconclusive outcome. Cut-off read from the data, not from the text of the source: active = normalized growth mostly below about 0.91 (no sharp cut-off); inconclusive = no clear call, values can overlap the other calls; inactive = mostly above about 0.92. The list shows a part of the results.

Test: chemical genetic growth profiling, strain panel (AID 1159580);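 note: tested at 20 µM; growth read once vehicle control cultures reached saturation at 30 °C; 1 = growth at the plate median or of vehicle wells; lower values mean less growth of the strain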
Conditions: S. cerevisiae deletion strains, growth OD

Measured: normalized growth

COc1ccc2c(=O)c(CC(=O)O)coc2c1
inactive: locus YAL021C, strain ccr4, stronger effect = lower value 1.01 | locus YAL026C, strain drs2, stronger effect = lower value 0.984 | locus YAL030W, strain snc1, stronger effect = lower value 0.983 | locus YBL061C, strain skt5, stronger effect = lower value 0.989 | locus YBR009C, strain hhf1, stronger effect = lower value 0.987 | locus YBR021W, strain FUR4, stronger effect = lower value 1.02 | locus YBR023C, strain chs3, stronger effect = lower value 0.999 | locus YBR171W, strain sec66, stronger effect = lower value 0.956 | locus YBR229C, strain ROT2, stronger effect = lower value 1 | locus YBR231C, strain swc5, stronger effect = lower value 0.972 | locus YBR279W, strain paf1, stronger effect = lower value 0.997 | locus YCL011C, strain gbp2, stronger effect = lower value 0.995 | locus YCL016C, strain dcc1, stronger effect = lower value 1.04 | locus YCL029C, strain bik1, stronger effect = lower value 1 | locus YCL061C, strain MRC1, stronger effect = lower value 1 | locus YCL069W, strain vba3, stronger effect = lower value 0.975 | locus YCR088W, strain abp1, stronger effect = lower value 0.971 | locus YDL005C, strain med2, stronger effect = lower value 0.985 | locus YDL035C, strain GPR1, stronger effect = lower value 1.03 | locus YDL040C, strain nat1, stronger effect = lower value 0.979 | locus YDL074C, strain BRE1, stronger effect = lower value 1.05 | locus YDL101C, strain DUN1, stronger effect = lower value 0.987 | locus YDL134C, strain PPH21, stronger effect = lower value 1.01 | locus YDL185W, strain tfp1, stronger effect = lower value 0.984 | locus YDL192W, strain arf1, stronger effect = lower value 1.01 | locus YDR001C, strain nth1, stronger effect = lower value 0.995 | locus YDR069C, strain doa4, stronger effect = lower value 0.953 | locus YDR101C, strain arx1, stronger effect = lower value 1.04 | locus YDR137W, strain rgp1, stronger effect = lower value 1 | locus YDR159W, strain sac3, stronger effect = lower value 0.926 | locus YDR162C, strain NBP2, stronger effect = lower value 1.05 | locus YDR195W, strain ref2 0.964 | locus YDR297W, strain sur2, stronger effect = lower value 0.965 | locus YDR318W, strain mcm21, stronger effect = lower value 0.991 | locus YDR334W, strain swr1, stronger effect = lower value 0.968 | locus YDR335W, strain msn5, stronger effect = lower value 0.987 | locus YDR388W, stronger effect = lower value 1 | locus YDR392W, strain spt3, stronger effect = lower value 0.939 | locus YDR502C, strain sam2, stronger effect = lower value 0.991 | locus YEL003W, strain gim4, stronger effect = lower value 0.98 | locus YEL037C, strain rad23, stronger effect = lower value 0.977 | locus YEL061C, strain CIN8 (second series), stronger effect = lower value 0.973 | locus YEL061C, strain CIN8, stronger effect = lower value 1.01 | locus YER015W, strain faa2, stronger effect = lower value 0.976 | locus YER016W, strain bim1, stronger effect = lower value 0.986 | locus YER110C, stronger effect = lower value 0.976 | locus YER111C, strain swi4, stronger effect = lower value 0.981 | locus YER155C, strain BEM2 (second series), stronger effect = lower value 0.981 | locus YER155C, strain BEM2, stronger effect = lower value 0.989 | locus YER167W, strain BCK2, stronger effect = lower value 1.01 | locus YFR010W, strain ubp6, stronger effect = lower value 0.969 | locus YGL078C, strain dbp3, stronger effect = lower value 0.96 | locus YGL086W, strain mad1, stronger effect = lower value 1.02 | locus YGL167C, strain pmr1, stronger effect = lower value 0.992 | locus YGL173C, strain kem1, stronger effect = lower value 0.982 | locus YGL227W, strain vid30, stronger effect = lower value 0.984 | locus YGL240W, strain doc1, stronger effect = lower value 0.951 | locus YGL248W, strain PDE1, stronger effect = lower value 1.01 | locus YGL253W, strain hxk2, stronger effect = lower value 0.961 | locus YGR078C, strain PAC10, stronger effect = lower value 1.01 | locus YGR135W, strain pre9, stronger effect = lower value 0.949 | locus YGR252W, strain gcn5, stronger effect = lower value 0.987 | locus YHR013C, strain ard1, stronger effect = lower value 1.02 | locus YHR027C, strain rpn1, stronger effect = lower value 0.969 | locus YHR030C, strain SLT2, stronger effect = lower value 1.01 | locus YHR079C, strain IRE1 (second series), stronger effect = lower value 0.984 | locus YHR079C, strain IRE1, stronger effect = lower value 0.991 | locus YHR094C, strain hxt1, stronger effect = lower value 0.983 | locus YHR129C, strain ARP1, stronger effect = lower value 1 | locus YHR142W, strain chs7, stronger effect = lower value 0.995 | locus YHR200W, strain rpn10, stronger effect = lower value 1.01 | locus YIL066C, strain RNR3, stronger effect = lower value 1 | locus YIL073C, strain SPO22, stronger effect = lower value 0.974 | locus YIL125W, strain kgd1, stronger effect = lower value 1 | locus YIR030C, strain dcg1, stronger effect = lower value 1 | locus YJL092W, strain hpr5, stronger effect = lower value 0.974 | locus YJL095W, strain BCK1 (second series), stronger effect = lower value 0.962 | locus YJL095W, strain BCK1, stronger effect = lower value 1.01 and 1.02 | locus YJL115W, strain asf1, stronger effect = lower value 0.984 | locus YJL129C, strain trk1, stronger effect = lower value 0.996 | locus YJL134W, strain LCB3, stronger effect = lower value 0.999 | locus YJL154C, strain vps35, stronger effect = lower value 0.987 | locus YJL164C, strain tpk1, stronger effect = lower value 1.01 | locus YJL166W, strain qcr8, stronger effect = lower value 0.973 | locus YJL168C, strain set2, stronger effect = lower value 0.987 | locus YJL187C, strain SWE1 (second series), stronger effect = lower value 0.993 | locus YJL187C, strain SWE1, stronger effect = lower value 0.977 | locus YJR043C, strain POL32, stronger effect = lower value 1.05
